# Laboratory results taken from PubChem BioAssay (NCATS).
# Inconclusive results are not listed. Unmarked numbers belong to inactive results. Active and inactive are the calls of the source. The call rests on the fitted dose curve; in most records, active means well fitted inhibition curve with a large enough effect; inconclusive means small, poorly fitted or top-dose-only effect, or effect the other way; inactive means flat fitted curve, though single readings scatter.
# Test: qHTS for Inhibitors of Plasmodium falciparum (CP250) proliferation (AID 504320);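 further: plate controls were DMSO vehicle for no effect and 0.29 µM artemisinin control for full effect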
# Conditions: P. falciparum CP250 in erythrocytes, SYBR Green DNA, 72 h; series mostly up to 6.7 µM; activity change, negative = inhibition: at the top concentration
# In short: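 Erythrocytes infected with P. falciparum line (0.3% parasitemia, 2.5% hematocrit final) incubated with compounds 72 h at 37 °C, 5% CO2; SYBR Green lysis buffer added, fluorescence read next day. Normalized to 0.29 uM artemisinin and DMSO.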
Structure (SMILES),Potency,"activity change, negative = inhibition [%]"
CC(=O)[C@@H]1[C@@H](C)N(Cc2ccccc2)C(=O)N[C@H]1c1cccc(C(F)(F)F)c1,inactive,
COC(=O)C1=C(C(=O)OC)[C@@H]2Nc3ccccc3[C@@]23C[C@@H](C(=O)OC)N(C(=O)NC2CCCC2)C3=N1,,2.05
COC(=O)CCC(=O)OC1(C)C(=O)C2=CN(CCc3ccccn3)C(c3ccc(OC)cc3)=CC2=C(Br)C1=O (stereo unspecified),,2.41
COC(=O)N[C@@H](c1cccc(C)c1)[C@]1(C(C)=O)CCCC1=O,,2.12
CCOC(=O)CN1C(=O)N[C@@H](c2cccc(F)c2)C(C(C)=O)=C1C,,-2.88
COC[C@@H](O)[C@@H](OC)[C@H](OC)[C@H](Cc1c(OC)cc(OC)cc1OC)OC,,-1.67
COc1ccc(-c2nc3c(c4c2C[C@H](c2ccccc2)OC4)CN(C(=O)NCCc2c[nH]c4ccccc24)CC3)c(C)c1,,1.71
CC(C)CN1C=C2C(=O)C(C)(OC(=O)C3CCCC3)C(=O)C=C2C=C1c1ccsc1 (stereo unspecified),,7.8
CCOC(=O)NN=C1C[C@@H](O)[C@@H](O)[C@@H]2[C@H]3C(=O)N([C@@H](C)c4ccccc4)C(=O)[C@@H]3CC[C@@H]12,,-1.3
C[C@H]1Cc2c(COc3ccccc3)nc3c(c2CO1)CN(C(=O)Nc1cccc(C#N)c1)CC3,,-0.127
CCO[C@H](c1cc(OC)cc([N+](=O)[O-])c1OC)[C@H](C)C=CCC(=O)OC,,1.52
COC(=O)C1=C(C(=O)OC)[C@@H]2N(C)c3ccccc3[C@@]23C[C@@H](C(=O)OC)N=C3N1,,-8.86
COC(=O)C1=C(C(=O)OC)[C@@H]2Nc3ccccc3[C@@]23C[C@@H](C(=O)OC)N(C(C)=O)C3=N1,,-0.491
COc1ccc(C2=CC3=C(Br)C(=O)C(C)(OC(=O)c4ccco4)C(=O)C3=CO2)cc1 (stereo unspecified),,1.79
CCCCc1nc2c(c3c1C[C@H](C)OC3)CN(C(=O)COC)CC2,,1.7
COC/C=C/C1=CC2=CC(=O)C(C)(OC(=O)c3cnc4ccccc4n3)C(=O)C2=CN1CCN1CCOCC1 (stereo unspecified),,-0.788
